Eight compounds from PubChem BioAssay (Tox21) can be followed below.

Unmarked numbers belong to inactive results. Results filed as inconclusive are left out. The source made the active and inactive calls. Unless noted, calls follow the shape of the full dose curve.

Assay [1] is described as follows: Nuclear factor erythroid 2-related factor 2/antioxidant responsive element (Nrf2/ARE) small molecule agonists: luciferase reporter gene qHTS assay in human keratinocytes (AID 1919969). Also: nearly all actives have a fitted effect of over 35% in size. Also: potency is read from the fitted curve at half-maximal effect. For orientation: A reporter such as luciferase makes a cellular process visible.
Assay [2] concerns the target Gonadotropin-releasing hormone receptor (Homo sapiens) (UniProt P30968). Put plainly: Human gonadotropin-releasing hormone receptor (GnRHR) small molecule agonists, calcium flux assay in GnRHR-HEK293 cells (AID 1920063). Also: nearly all actives have a fitted effect of over 35% in size. In short, it runs like this: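 Agonist activity was measured as intracellular calcium flux in HEK293 cells engineered to stably express human GnRHR. After dye loading for 1 hour at 37 C, compounds in DMSO were added and fluorescence was followed for 3 minutes.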
A general note: A change in cytosolic calcium serves as a functional read-out for many receptors and channels.

Assay [3] has as its target KiSS-1 receptor (Homo sapiens) (UniProt Q969F8). Description: Human kisspeptin (KISS1R) small molecule agonists, calcium flux assay in KISS1R-HEK293 cells (AID 1920064; active = well fitted activation curve with a large enough effect in the repeat runs). In short, it runs like this: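 Agonist activity is monitored as intracellular calcium rise in engineered HEK293 cells carrying human KISS1R. Cells are dye-loaded for 1 h at 37 C before compound addition, and fluorescence is recorded for 3 min.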

The nature of assay [4]: G protein-coupled receptor (GPCR) small molecule agonists, calcium flux assay: HEK293 wild type cell line counter screen (AID 1920065). In short, it runs like this: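 Seed cells, incubate 18 h (37 C, 5% CO2); add calcium dye, 1 h at 37 C; pin-transfer compounds, ATP control or DMSO; read fluorescence 480/540 nm each second for 3 min.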
Assay [5] in a line: p53 small molecule agonists, cell-based qHTS assay with human liver microsomes (AID 1963577). A digest of the protocol: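 p53RE-bla cells, 4,000/well, compound added after 5 h, with human liver microsomes 0.5 mg/mL and NADPH 0.5 mg/mL final; 16 h at 37 C, then LiveBLAzer 2 h RT, fluorescence.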
A general note: Quantitative high-throughput screening tests each substance at several concentrations.

A short description of assay [6]: p53 small molecule agonists, cell-based qHTS assay with rat liver microsomes (AID 1963578). In short, it runs like this: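 p53RE-bla cells, 4,000/well, pre-incubated 5 h, then given compounds plus rat liver microsomes (0.5 mg/mL final) and NADPH (0.5 mg/mL final). Incubation 16 h at 37 C; beta-lactamase reporter read by LiveBLAzer fluorescence after 2 h at room temperature.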

Assay [7] in a line: p53 small molecule agonists, cell-based qHTS assay with human liver microsomes: qHTS cell viability counter screen (AID 1963579). Also: nearly all actives have a fitted effect of over 45% in size. Also: potency is read from the fitted curve at half-maximal effect. In short, it runs like this: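 p53RE-bla cells, 4,000/well, dosed 5 hours after plating, with human liver microsomes (0.5 mg/mL final) plus NADPH (0.5 mg/mL final), 16 hours at 37 C. Viability read as CellTiter-Glo luminescence after 30 min at room temperature.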

Assay [8] is described as follows: p53 small molecule agonists, cell-based qHTS assay with rat liver microsomes: qHTS cell viability counter screen (AID 1963580). Also: nearly all actives have a fitted effect of over 45% in size. Also: potency is read from the fitted curve at half-maximal effect. In short, it runs like this: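 Cytotoxicity counter screen: intracellular ATP measured by CellTiter-Glo luminescence in the same wells as the beta-lactamase reporter read, on HCT-116 p53RE-bla cells exposed 16 h at 37 C to compounds with rat liver microsomes and NADPH, each 0.5 mg/mL final.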

The nature of assay [9]: p53 small molecule agonists, cell-based qHTS assay: qHTS cell viability counter screen (AID 1963581). Also: nearly all actives have a fitted effect of over 45% in size. Also: potency is read from the fitted curve at half-maximal effect. A digest of the protocol: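 Viability was counter-screened in parallel with the p53 agonist reporter by measuring intracellular ATP luminescence in the same HCT-116 p53RE-bla wells after 16 h compound treatment at 37 C.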
Assay [10] is described as follows: p53 small molecule agonists, cell-based qHTS assay (AID 1963582; active = well fitted activation curve with a large enough effect in the signal ratio in the repeat runs, not every such curve was filed as active; the % refers to the signal ratio). A digest of the protocol: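 Cells carrying a p53-responsive bla reporter are treated with test compounds for 16 h at 37 C; beta-lactamase activity is then detected with LiveBLAzer B/G FRET substrate after 2 h at room temperature.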
Assay [11] concerns the target Muscarinic acetylcholine receptor M1 (Homo sapiens) (UniProt P11229). Put plainly: Cholinergic receptor muscarinic 1 (CHRM1) small molecule antagonists, cell-based qHTS assay (AID 1963588). Also: nearly all actives have a fitted effect of over 40% in size. In short, it runs like this: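 Compounds were tested at 15 concentrations in three independent runs. Dye-loaded CHRM1-CHO cells were exposed 5 min at room temperature before stimulation by acetylcholine added at 50nM. Intracellular calcium was read kinetically on FDSS for 3 min.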

Assay [12] shares this target. Description: Cholinergic receptor muscarinic 1 (CHRM1) small molecule agonists, cell-based qHTS assay (AID 1963589). Also: nearly all actives have a fitted effect of over 35% in size. A digest of the protocol:
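Cells were plated and incubated 18 h at 37 C/5% CO2, loaded with calcium dye for 1 h at 37 C, then treated with compounds in DMSO. Fluorescence was recorded kinetically at 1 sec intervals.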

A short description of assay [13]: cAMP Responsive Elements (CRE) small molecule agonists, cell-based qHTS assay (AID 1963590). A digest of the protocol:
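Cells carrying a CRE-driven beta-lactamase reporter (HEK 293T) are seeded, incubated overnight (18 h), and treated with test compounds for 3 h at 37 C; reporter activity is then detected with a FRET substrate after 2 h at room temperature.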

Assay [14] is described as follows: cAMP Responsive Elements (CRE) small molecule antagonists, cell-based qHTS assay (AID 1963591; active = well fitted inhibition curve with a large enough effect in the signal ratio in the repeat runs, not every such curve was filed as active; the % refers to the signal ratio). In short, it runs like this:
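Cells (CRE-bla HEK 293T, DMEM with 10% dialyzed FBS and 25 mM HEPES) are seeded and incubated 18 h. Compounds are added with NKH477 agonist at 0.25 uM final for 3 h, then FRET substrate for 2 h.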

Assay [15] addresses Beta-2 adrenergic receptor (Homo sapiens) (UniProt P07550). Put plainly: Adrenergic beta2 receptor (ADRB2) small molecule antagonists, cell-based qHTS assay (AID 1963592). Also: series mostly up to about 92 µM; nearly all actives have a fitted effect of over 50% in size. In short, it runs like this: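 Assay format: CHO-ADRB2 cells, 18-20hr seeding at 37C/5% CO2, then compound plus 1nM isoproterenol agonist mix for 0.5hr RT. Homogeneous time-resolved fluorescence cAMP detection after 1hr, expressed as 665/615 nm ratio.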

For assay [16], the target named is 5-hydroxytryptamine receptor 2A (Homo sapiens) (UniProt P28223). Description: 5-hydroxytryptamine receptor 2A (HTR2A) small molecule agonists, cell-based qHTS assay (AID 1963587). Also: nearly all actives have a fitted effect of over 30% in size. Also: potency is read from the fitted curve at half-maximal effect. In short, it runs like this:
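CHO cells stably expressing human HTR2A, plated 18 h, loaded with calcium dye 1 h at 37 C. Agonist mode: compounds added and intracellular calcium fluorescence recorded kinetically for 2 min at 1 sec intervals.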

Assay [17] has as its target Beta-2 adrenergic receptor (Homo sapiens) (UniProt P07550). Put plainly: Adrenergic beta2 receptor (ADRB2) small molecule agonists, cell-based qHTS assay (AID 1963593).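 Also: CHO cells stably overexpressing human ADRB2.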 In short, it runs like this: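 CHO cells stably over-expressing ADRB2 were plated overnight at 37C, then dosed with compounds plus a stimulation mix containing 100uM IBMX and 25uM Ro-20-1724 for 0.5hr at room temperature. cAMP was measured by HTRF competition, 1hr.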

Assay [18] has as its target D(2) dopamine receptor (Homo sapiens) (UniProt P14416). Description: Dopamine D2 receptor (DRD2) small molecule agonists, cell-based qHTS assay (AID 1963594). Also: nearly all actives have a fitted effect of over 35% in size. In short, it runs like this: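 HEK293 cells stably expressing human DRD2, pre-treated with PDE inhibitor Ro20-1724 (0.1 mM final) and compound 10 min at room temperature, then stimulated with NKH477 (200nM […]) for 30 min. cAMP read by HTRF (665/620 nm).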

Assay [19] addresses 5-hydroxytryptamine receptor 2A (Homo sapiens) (UniProt P28223). Put plainly: 5-hydroxytryptamine receptor 2A (HTR2A) small molecule antagonists, cell-based qHTS assay (AID 1963586). Also: nearly all actives have a fitted effect of over 45% in size. Also: potency is read from the fitted curve at half-maximal effect. A digest of the protocol: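 CHO cells stably expressing human HTR2A were plated for 18 h at 37 C, then loaded with calcium dye for 1 h. Compounds were preincubated 5 min at room temperature before DOI (4 nM solution) was added. Kinetic fluorescence was read for 3 min.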

Assay [20] has as its target D(2) dopamine receptor (Homo sapiens) (UniProt P14416). Description: Dopamine D2 receptor (DRD2) small molecule antagonists, cell-based qHTS assay (AID 1963595; active = well fitted inhibition curve with a large enough effect in the signal ratio in the repeat runs, with a control signal flat; the % refers to the signal ratio; also: potency is read from the fitted curve at half-maximal effect). In short, it runs like this: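 HEK293 cells stably expressing DRD2, preincubated with 0.1 mM Ro20-1724 and compounds 10 min, were stimulated with 200 nM NKH477 plus 12 nM quinpirole for 30 min at room temperature; cAMP measured by HTRF (665/620 nm).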

Sequence of 5-hydroxytryptamine receptor 2A (Homo sapiens) (P28223 whole entry, looked up): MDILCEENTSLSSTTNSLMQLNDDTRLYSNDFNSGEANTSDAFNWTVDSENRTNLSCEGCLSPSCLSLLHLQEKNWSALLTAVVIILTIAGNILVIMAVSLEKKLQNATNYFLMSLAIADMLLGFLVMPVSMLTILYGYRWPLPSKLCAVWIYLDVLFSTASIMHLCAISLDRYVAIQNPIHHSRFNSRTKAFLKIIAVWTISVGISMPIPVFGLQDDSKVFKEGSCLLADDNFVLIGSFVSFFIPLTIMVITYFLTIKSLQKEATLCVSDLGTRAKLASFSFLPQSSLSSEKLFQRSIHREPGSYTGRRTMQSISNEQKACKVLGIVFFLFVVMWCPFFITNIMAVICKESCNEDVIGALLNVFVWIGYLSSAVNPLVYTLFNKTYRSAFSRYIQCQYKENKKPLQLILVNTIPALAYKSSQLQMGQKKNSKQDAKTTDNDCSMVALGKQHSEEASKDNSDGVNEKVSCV
Sequence of KiSS-1 receptor (Homo sapiens) (Q969F8 whole entry, looked up): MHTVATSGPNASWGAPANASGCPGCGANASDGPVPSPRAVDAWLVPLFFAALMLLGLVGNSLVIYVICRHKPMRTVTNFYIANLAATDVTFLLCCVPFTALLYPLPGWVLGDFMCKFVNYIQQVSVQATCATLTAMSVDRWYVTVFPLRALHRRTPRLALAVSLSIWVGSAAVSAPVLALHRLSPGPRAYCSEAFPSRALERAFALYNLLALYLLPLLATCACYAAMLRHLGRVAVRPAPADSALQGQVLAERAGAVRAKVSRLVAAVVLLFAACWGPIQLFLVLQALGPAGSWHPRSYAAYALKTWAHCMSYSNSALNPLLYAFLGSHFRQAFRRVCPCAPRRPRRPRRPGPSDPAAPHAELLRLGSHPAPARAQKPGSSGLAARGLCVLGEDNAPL
Sequence of Beta-2 adrenergic receptor (Homo sapiens) (P07550 whole entry, looked up): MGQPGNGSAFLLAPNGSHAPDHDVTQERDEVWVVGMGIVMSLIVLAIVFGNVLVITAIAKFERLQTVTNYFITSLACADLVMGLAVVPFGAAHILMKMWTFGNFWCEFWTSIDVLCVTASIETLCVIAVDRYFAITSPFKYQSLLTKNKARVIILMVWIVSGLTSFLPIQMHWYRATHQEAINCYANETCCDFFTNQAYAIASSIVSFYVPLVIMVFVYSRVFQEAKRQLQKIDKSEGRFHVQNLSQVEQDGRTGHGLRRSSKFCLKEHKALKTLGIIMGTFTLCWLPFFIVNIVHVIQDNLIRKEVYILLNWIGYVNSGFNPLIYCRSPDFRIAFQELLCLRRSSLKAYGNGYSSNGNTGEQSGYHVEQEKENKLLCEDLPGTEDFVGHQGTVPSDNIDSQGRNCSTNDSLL
Sequence of D(2) dopamine receptor (Homo sapiens) (P14416 whole entry, looked up): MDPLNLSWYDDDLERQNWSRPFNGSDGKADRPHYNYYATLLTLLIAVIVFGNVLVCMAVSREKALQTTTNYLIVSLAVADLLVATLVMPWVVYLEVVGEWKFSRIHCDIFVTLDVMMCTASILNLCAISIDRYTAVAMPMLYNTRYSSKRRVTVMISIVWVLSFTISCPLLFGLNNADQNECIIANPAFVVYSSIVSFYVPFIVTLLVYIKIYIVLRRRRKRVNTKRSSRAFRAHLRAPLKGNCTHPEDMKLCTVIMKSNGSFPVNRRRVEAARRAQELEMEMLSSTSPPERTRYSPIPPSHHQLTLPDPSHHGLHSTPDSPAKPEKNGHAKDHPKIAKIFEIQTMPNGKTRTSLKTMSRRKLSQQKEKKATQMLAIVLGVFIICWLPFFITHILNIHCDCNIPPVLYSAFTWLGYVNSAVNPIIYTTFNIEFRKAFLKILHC
Sequence of Gonadotropin-releasing hormone receptor (Homo sapiens) (P30968 whole entry, looked up): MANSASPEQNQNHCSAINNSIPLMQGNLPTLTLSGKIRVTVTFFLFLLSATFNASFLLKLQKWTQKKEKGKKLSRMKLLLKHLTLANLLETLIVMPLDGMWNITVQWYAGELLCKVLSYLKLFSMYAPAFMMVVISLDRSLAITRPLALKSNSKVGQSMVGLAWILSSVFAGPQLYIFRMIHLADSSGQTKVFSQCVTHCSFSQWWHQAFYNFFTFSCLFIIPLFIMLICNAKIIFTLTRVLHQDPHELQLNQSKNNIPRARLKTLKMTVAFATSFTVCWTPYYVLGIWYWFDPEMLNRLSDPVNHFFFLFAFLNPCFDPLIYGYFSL
Sequence of Muscarinic acetylcholine receptor M1 (Homo sapiens) (P11229 whole entry, looked up): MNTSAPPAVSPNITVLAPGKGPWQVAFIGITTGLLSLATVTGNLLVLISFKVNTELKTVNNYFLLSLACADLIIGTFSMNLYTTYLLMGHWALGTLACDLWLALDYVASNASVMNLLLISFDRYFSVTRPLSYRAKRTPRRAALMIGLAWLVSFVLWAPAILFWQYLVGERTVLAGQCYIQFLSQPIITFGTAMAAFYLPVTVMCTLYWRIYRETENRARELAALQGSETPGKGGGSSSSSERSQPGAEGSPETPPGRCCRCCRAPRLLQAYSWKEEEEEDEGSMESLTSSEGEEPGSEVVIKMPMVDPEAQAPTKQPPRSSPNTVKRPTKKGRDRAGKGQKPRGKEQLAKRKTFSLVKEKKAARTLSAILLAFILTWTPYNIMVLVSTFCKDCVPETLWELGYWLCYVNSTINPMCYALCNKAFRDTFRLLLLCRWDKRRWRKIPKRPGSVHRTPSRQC

In the case of `O=C(/C=C/c1ccc(O)c(O)c1)O[C@@H](C(=O)O)[C@@H](OC(=O)/C=C/c1ccc(O)c(O)c1)C(=O)O`, the Potency result in assay [1], in assay [2], in assay [3], in assay [4], in assay [5] and in assay [6] was “inactive” each time. For the same compound, the Potency entry in assay [7], in assay [8], in assay [9], in assay [10], in [11] and in assay [12] was “inactive” each time. In addition, the Potency result in assay [13], in [14] and in [15] was “inactive” throughout.
Turning to `CC1(C)O[C@@H]2C[C@H]3[C@@H]4CCC5=CC(=O)C=C[C@]5(C)[C@H]4[C@@H](O)C[C@]3(C)[C@]2(C(=O)CO)O1`, the Potency result in assay [1], in [2], in assay [3], in assay [4], in [5] and in [6] was “inactive” each time. Moreover, the Potency entry in assay [7], in assay [8], in assay [9], in assay [10], in assay [16] and in assay [11] was “inactive” throughout. Further, the Potency result in assay [12], in [15], in assay [17] and in assay [18] was “inactive” each time.
As to `Sc1nc2ccccc2s1`, in assay [1], the Potency is 68.6 µM (active). Further, the Potency entry in assay [2], in assay [3], in [4], in assay [5], in assay [6] and in [7] was “inactive” throughout. Also, the Potency result in assay [8], in assay [9], in assay [10], in [19], in assay [16] and in [12] was “inactive” each time. In addition, the Potency entry in [13], in [14], in assay [17], in assay [18] and in assay [20] was “inactive” throughout.
Take `COc1ccccc1OCCNCC(O)COc1cccc2[nH]c3ccccc3c12` (stereo unspecified): the Potency result in [1], in assay [2], in assay [3], in assay [4], in assay [5] and in [6] was “inactive” each time. Further, the Potency result in [7], in assay [8], in [9], in assay [10] and in assay [14] was “inactive” each time.
Consider `Cc1cc(Nc2ccc(O)cc2)ccc1N`, for which the Potency in assay [1] is 43.1 µM (active). Also, the Potency entry in assay [2], in assay [3], in [4], in assay [5], in assay [6] and in assay [7] was “inactive” in each case. Besides, the Potency result in assay [8], in assay [9], in assay [10], in assay [19], in assay [16] and in [11] was “inactive” each time. Also, the Potency entry in [12], in assay [13] and in assay [14] was “inactive” in each case.
As for `COc1cc(NC(C)CCCN)c2ncccc2c1` (stereo unspecified), the Potency in assay [1] is 11.9 µM (active). The Potency entry in assay [2], in assay [3], in [4], in assay [5], in [6] and in assay [7] was “inactive” in each case. Further, the Potency entry in assay [8], in assay [9], in [10], in assay [13], in assay [14] and in assay [20] was “inactive” each time.
For `C=CCN1C[C@H](C(=O)N(CCCN(C)C)C(=O)NCC)C[C@@H]2c3cccc4[nH]cc(c34)C[C@H]21`, the Potency result in assay [1], in assay [2], in assay [3], in assay [4], in assay [5] and in [6] was “inactive” throughout. The Potency result in assay [7], in [8], in [9], in assay [10], in assay [12] and in [13] was “inactive” throughout. Besides, in assay [17], the Potency result was “inactive”. The Potency is 0.0006 µM (active) in assay [19] and 0.0019 µM (active) in assay [16].
Turning to `C=C[C@](C)(O)CC[C@@H]1[C@@]2(C)CCCC(C)(C)[C@@H]2CC[C@@]1(C)O`, the Potency entry in assay [1], in [2], in [3], in assay [4], in [5] and in assay [6] was “inactive” throughout. Besides, the Potency result in assay [10], in assay [19], in assay [16], in [11], in assay [12] and in [14] was “inactive” in each case. Also, the Potency entry in assay [18] was “inactive”. Also, the Potency in assay [7] is 32.4 µM (active); in [8], 45.8 µM (active); in assay [9], 9.13 µM (active); in assay [20], 43.3 µM (active).
